This test can be described thus: probe aLefty2 binding to arrayed compounds – biochemical, biotinylated probe, 635/667 nm fluorescence, primary screen (AID 1094).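 Note: score merges spot fluorescence near 667 nm with spot signal-to-noise ratio.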 To be noted: small-molecule microarray, higher = more signal.
`CC(C)CN1CCc2nc(-c3ccccc3)c3c(c2C1)CO[C@@H](C)C3` displayed a composite z-score of -0.145.

Molecule `COCC#Cc1ccc([C@@H]2N[C@H](C(=O)O)CC[C@H]2C)cc1` gave a composite z-score of -0.186.

Regarding `C[C@@H](c1ccccc1)N1C(=O)[C@H]2[C@H]3[C@H](O)[C@H](O)CC(=NOC[C@@H](O)COCc4ccco4)[C@H]3CC[C@H]2C1=O`, the composite z-score was -0.0772.

Molecule `CCOC(=O)[C@H](CC(C)C)NC(=O)CCC1CC(OC(=O)NCc2ccc3c(c2)OCO3)CC2(CCCC(COC(=O)NCCc3ccc(Cl)cc3)O2)O1` (stereo partly specified) came in with a composite z-score of -0.0615.

On to `C#CCCCON=C1C[C@@H](O)[C@@H](O)[C@@H]2[C@@H]3C(=O)N(C4CCCCC4)C(=O)[C@@H]3CC[C@@H]12`, for which the composite z-score is -0.118.

On to `CC(C)=CCCC(C)=CCON=C1C[C@@H](O)[C@@H](O)[C@@H]2[C@@H]3C(=O)N(c4cccc(Oc5ccccc5)c4)C(=O)[C@@H]3CC[C@H]12`, for which the composite z-score was -0.138.

As for `COc1ccc(O[C@H]2C=C[C@@H](C#Cc3ccccc3)O[C@@H]2CO)cc1`, the composite z-score was -0.248.

`CCCNC(=O)OC[C@H]1O[C@H](CCON=C[C@@H](NS(=O)(=O)c2ccc(C)cc2)[C@H](C)C=CCC(=O)OC)C=C[C@@H]1Oc1ccc(OC)cc1` had a composite z-score of -0.181.

`COC(=O)[C@H](C)NC(=O)CCC1CC(OC(=O)NCc2cccc3ccccc23)CC2(CCCC(COC(=O)NCCCN3CCCC3=O)O2)O1` (stereo partly specified) displayed a composite z-score of 0.0598.

Molecule `COC(=O)[C@H](C)NC(=O)CCC1CC(OC(=O)NCCc2ccc(F)cc2)CC2(CCCC(COC(=O)NCC3CCCCC3)O2)O1` (stereo partly specified) returned a composite z-score of -0.139.

As to `COC(=O)[C@H](C)NC(=O)CCC1CC(OC(=O)NCc2ccc3c(c2)OCO3)CC2(CCCC(COC(=O)NCCc3ccc(Cl)cc3)O2)O1` (stereo partly specified), the composite z-score is -0.14.

On to `COc1ccc(COC(=O)NN=C2C[C@@H](O)[C@@H](O)[C@@H]3[C@@H]4C(=O)N([C@@H](C)c5ccccc5)C(=O)[C@@H]4CC[C@@H]23)cc1`, for which the composite z-score came out at 0.0378.

Turning to `COc1ccc(O[C@H]2C=C[C@@H](c3ccccc3)O[C@@H]2COC(=O)CCC(C)=NOC[C@@H](O)COCc2ccco2)cc1`, the composite z-score was -0.443.

Molecule `CCN1C(=O)[C@H]2[C@H]3[C@H](O)[C@H](O)CC(=NOCC(C)C)[C@H]3CC[C@H]2C1=O` returned a composite z-score of -0.019.

In the case of `CC(=O)OC[C@H]1O[C@H](C#CCC2CCCCC2)C=C[C@@H]1OC(C)=O`, the composite z-score is -0.194.

In turn, `CCN1C(=O)[C@H]2[C@H]3[C@H](O)[C@H](O)CC(=NOC[C@@H](O)[C@H]4O[C@@H]5OC(C)(C)O[C@@H]5[C@H]4O)[C@@H]3CC[C@H]2C1=O` displayed a composite z-score of -0.159.

With `C[C@@H]1CC[C@@H](C(=O)O)N[C@H]1c1cccc(N2CCOCC2)c1`, the composite z-score is -0.106.

`CCOC(=O)NN=C1C[C@@H](O)[C@@H](O)[C@@H]2[C@@H]3C(=O)N(c4ccc(F)cc4F)C(=O)[C@@H]3CC[C@H]12` had a composite z-score of -0.185.

`CCC1=NOC(CCC2CC(OC(=O)NCc3cccc4c3OCO4)CC3(CCCC(COC(=O)NCCc4ccc(Cl)cc4)O3)O2)C1` (stereo unspecified) yielded a composite z-score of -0.186.

Turning to `CCOC(=O)CCN1C(=O)[C@H]2[C@H]3[C@H](O)[C@H](O)CC(=NO[C@@H]4O[C@H](CO)[C@@H](O)[C@H](O)[C@H]4O)[C@@H]3CC[C@H]2C1=O`, the composite z-score was -0.0598.

In turn, `CCOC(=O)[C@H](CC(C)C)NC(=O)CCC1CC(OC(=O)NCc2ccc3c(c2)OCO3)CC2(CCCC(COC(=O)NCc3ccccc3)O2)O1` (stereo partly specified) returned a composite z-score of -0.124.

`CC(C)C(=O)N[C@H]1CCCN1C(=O)C=Cc1ccccc1`: the composite z-score is -0.0022.

With `COC(=O)[C@H](C)NC(=O)CCC1CC(OC(=O)NCc2cccc3ccccc23)CC2(CCCC(COC(=O)NCc3ccccc3)O2)O1` (stereo partly specified), the composite z-score is -0.0638.

For the molecule `CCOC(=O)[C@H](CC(C)C)NC(=O)CCC1CC(OC(=O)NCCc2ccc(F)cc2)CC2(CCCC(COC(=O)NCc3cccc4ccccc34)O2)O1` (stereo partly specified), the composite z-score was -0.181.

Turning to `COC(=O)CC=C[C@@H](C)[C@@H](C=NOC(C)CN1CCCCc2nc(C)c(C)cc21)OC` (stereo partly specified), the composite z-score is -0.0063.

With `CCN1C(=O)[C@H]2[C@H]3[C@H](O)[C@H](O)CC(=NOC[C@@H](O)COCc4ccco4)[C@H]3CC[C@H]2C1=O`, the composite z-score was -0.339.

Regarding `COCCNC(=O)OCC1CCCC2(CC(OC(=O)NCc3cccc4ccccc34)CC(CCC(=O)N[C@@H](C)C(=O)OC)O2)O1` (stereo partly specified), the composite z-score was -0.145.

The molecule `CC(=O)OC[C@H]1O[C@@H](ON=C(C)CCN2CCCCc3nc(C)c(C)cc32)[C@H](OC(C)=O)[C@@H](OC(C)=O)[C@@H]1OC(C)=O` returned a composite z-score of -0.0179.

With `O=C1C=C[C@@H](O)[C@@H]2[C@@H]3C(=O)N(c4cccc(Oc5ccccc5)c4)C(=O)[C@@H]3CC[C@@H]12`, the composite z-score is -0.204.

`CCOC(=O)[C@H](CC(C)C)NC(=O)CCC1CC(OC(=O)NCCc2ccc(F)cc2)CC2(CCCC(COC(=O)NCCOC)O2)O1` (stereo partly specified) displayed a composite z-score of -0.025.

The molecule `CCN1C(=O)[C@H]2[C@H]3[C@H](O)[C@H](O)CC(=NOC(C)CN4CCCc5nc(C)c(C)cc54)[C@@H]3CC[C@H]2C1=O` (stereo partly specified) showed a composite z-score of 0.0416.

On to `CC(C)=CCCC(C)=CCON=C1[C@H]2CCn3c(=O)n(-c4ccccc4)c(=O)n3[C@H]2[C@H](O)[C@@H]2O[C@H]12`, for which the composite z-score is 0.207.

In turn, `O=C1C=C[C@@H](O)[C@@H]2[C@@H]3C(=O)N(Cc4ccccc4)C(=O)[C@@H]3CC[C@@H]12` came in with a composite z-score of -0.147.

`CCCCOC(OCCCC)C(O)CSc1ccc2ccccc2c1` (stereo unspecified) yielded a composite z-score of -0.136.

Turning to `CC[C@@H](c1ccccc1)n1c(=O)n2n(c1=O)[C@H]1[C@H](O)[C@@H]3O[C@@H]3C(=NOCc3ccccc3)[C@H]1CC2`, the composite z-score was -0.132.

Consider `CC(CCN1CCCc2nc(C)c(C)cc21)=NOC[C@@H](C)[C@H](OCc1ccccc1)C(C)C`, for which the composite z-score was -0.286.

(Values after PubChem BioAssay.)
